Laboratory results as given in PubChem BioAssay (EPA / NIEHS).
Activity calls are given as the source filed them. Rule for the calls: active = hit-call score of the fitted dose curve at least 0.9, where 1 is the maximum; inactive = score below 0.9.

How the values were obtained:
[1] = read-out: Cytochrome P450 (CYP1A1), CYP1A1 (gene 1543); experiment: LTEA_HepaRG_CYP1A1: Life Technologies and Expression Analysis (LTEA) Assay for Cytochrome P450 (CYP1A1) using HepaRG (AID 2283454); conditions: mRNA level, 48 h; actives raise or lower the signal
Procedure, shortened: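 Differentiated HepaRG cells in serum-free induction medium were exposed in duplicate for 48 h to eight half-log concentrations up to 100 uM in 0.5% DMSO. CYP1A1 mRNA was quantified by TaqMan qRT-PCR, normalized to ACTB, GAPDH and POLR2A.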

[2] = read-out: CFLAR gene, CFLAR (gene 8837); experiment: LTEA_HepaRG_CFLAR: Life Technologies and Expression Analysis (LTEA) Assay for CFLAR gene using HepaRG (AID 2283455); conditions: mRNA level, 48 h; actives raise or lower the signal
Procedure, shortened: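 HepaRG, 48 h exposure, 8-pt conc-response (100 uM top, half-log), 0.5% DMSO vehicle, duplicates. CFLAR expression by qRT-PCR; ACTB/GAPDH/POLR2A normalization; gain or loss fit vs DMSO baseline.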

[3] = read-out: Forkhead box O1 (FOXO1), FOXO1 (gene 2308); experiment: LTEA_HepaRG_FOXO1: Life Technologies and Expression Analysis (LTEA) Assay for Forkhead box O1 (FOXO1) using HepaRG (AID 2283456); conditions: mRNA level, 48 h; actives raise or lower the signal
Procedure, shortened: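 Readout is FOXO1 transcript level by multiplexed qRT-PCR against three housekeeping genes, curve-fitted in both directions relative to 0.5% DMSO vehicle. Human HepaRG cultures received chemicals for 48 h, up to 100 uM in half-log steps.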

[4] = read-out: growth arrest and DNA damage 45 (GADD45A), GADD45A (gene 1647); experiment: LTEA_HepaRG_GADD45A: Life Technologies and Expression Analysis (LTEA) Assay for growth arrest and DNA damage 45 (GADD45A) using HepaRG (AID 2283458); conditions: mRNA level, 48 h; actives raise or lower the signal
Procedure, shortened: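 Differentiated HepaRG cells exposed 48 h in serum-free induction medium to 8 concentrations, top 100 uM in half-log steps, 0.5% DMSO. GADD45A mRNA quantified by qRT-PCR, normalized to ACTB, GAPDH and POLR2A; bidirectional fit versus DMSO.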

[5] = read-out: Forkhead box O3 (FOXO3), FOXO3 (gene 2309); experiment: LTEA_HepaRG_FOXO3: Life Technologies and Expression Analysis (LTEA) Assay for Forkhead box O3 (FOXO3) using HepaRG (AID 2283459); conditions: mRNA level, 48 h; actives raise or lower the signal
Procedure, shortened: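 HepaRG, 48 h post-dose; 8 conc., half-log from 100 uM, 0.5% DMSO, duplicates; serum-free induction medium. Readout: FOXO3 mRNA, TaqMan qRT-PCR, housekeeping-normalized. Bidirectional curve fit vs DMSO baseline.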

[6] = read-out: ABC Transporter (ABCB1), ABCB1 (gene 5243); experiment: LTEA_HepaRG_ABCB1: Life Technologies and Expression Analysis (LTEA) Assay for ABC Transporter (ABCB1) using HepaRG (AID 2283460); conditions: mRNA level, 48 h; actives raise or lower the signal
Procedure, shortened: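 Expression of ABCB1 was quantified by qRT-PCR against three housekeeping genes after human HepaRG cultures received test chemicals for 48 hours. Concentrations spanned eight half-log steps topping at 100 uM in 0.5% DMSO; gain or loss of signal was fitted relative to vehicle.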

[7] = read-out: growth arrest and DNA damage 45 (GADD45B), GADD45B (gene 4616); experiment: LTEA_HepaRG_GADD45B: Life Technologies and Expression Analysis (LTEA) Assay for growth arrest and DNA damage 45 (GADD45B) using HepaRG (AID 2283461); conditions: mRNA level, 48 h; actives raise or lower the signal
Procedure, shortened: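 Differentiated HepaRG cells, plated 48 h then switched to serum-free induction medium, were exposed 48 h in duplicate to eight half-log concentrations from 100 uM in 0.5% DMSO; mRNA quantified by qRT-PCR, normalized to ACTB/GAPDH/POLR2A, bidirectional fit versus DMSO.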

[8] = read-out: ABC Transporter (ABCC3), ABCC3 (gene 8714); experiment: LTEA_HepaRG_ABCC3: Life Technologies and Expression Analysis (LTEA) Assay for ABC Transporter (ABCC3) using HepaRG (AID 2283462); conditions: mRNA level, 48 h; actives raise or lower the signal
Procedure, shortened: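 HepaRG cells in serum-free induction medium were exposed for 48 h in duplicate to 8-point half-log concentrations topping at 100 uM in 0.5% DMSO. ABCC3 mRNA was measured by qRT-PCR normalized to ACTB, GAPDH and POLR2A, with bidirectional fitting versus DMSO.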

[9] = CEETOX_H295R_TESTO: CeeTox H295R High-throughput Steroidogenesis Assay for Testosterone (TESTO) (AID 2283457); conditions: actives raise or lower the signal;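 for AC50: cells exposed to chemicals for 48 h before medium collection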
Procedure, shortened: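 H295R human adrenal cells in DMEM/F12 with ITS+ and Nu-Serum, exposed to chemicals for 48 h. Testosterone in medium measured by MTBE extraction, reverse-phase HPLC-MS/MS; bidirectional fit versus DMSO baseline. MTT viability checked in same wells.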

[10] = read-out: ABC Transporter (ABCB11), ABCB11 (gene 8647); experiment: LTEA_HepaRG_ABCB11: Life Technologies and Expression Analysis (LTEA) Assay for ABC Transporter (ABCB11) using HepaRG (AID 2283463); conditions: mRNA level, 48 h; actives raise or lower the signal
Procedure, shortened: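 ABCB11 transcript levels are read by Fluidigm TaqMan qRT-PCR after 48 h chemical treatment of human HepaRG cells. Concentrations span 100 uM downward in half-log steps with 0.5% DMSO; gain or loss is fitted against DMSO controls.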

Which results are given for CC1(C(=O)Nc2ccc(O)c(Cl)c2Cl)CCCCC1?
AC50 [1]: 67.2 µM (active); outcome [2]: inactive; outcome [3]: inactive; outcome [4]: inactive; outcome [5]: inactive; outcome [6]: inactive; outcome [7]: inactive; outcome [8]: inactive

Which AC50 [1] does the source give for CC(COc1ccc(Oc2ccccc2)cc1)Oc1ccccn1 (configuration not stated) here?
The AC50 was 77.4 µM (active).

What about the outcome [2] of the same compound?
Its outcome is “inactive”.

And the outcome [3]?
The outcome was “inactive”.

And the outcome [9]?
Its outcome is “inactive”.

What about the outcome [4] of the same compound?
Its outcome is “inactive”.

And the outcome [5]?
The outcome was “inactive”.

And the outcome [6]?
Its outcome is “inactive”.

What about the outcome [7] of the same compound?
Its outcome is “inactive”.

What about the outcome [8] of the same compound?
Its outcome is “inactive”.

And the outcome [10]?
The outcome was “inactive”.

For C=C(C)[C@H]1Cc2c(ccc3c2O[C@@H]2COc4cc(OC)c(OC)cc4[C@@H]2C3=O)O1, which AC50 [1] is on record?
Its AC50 is 2.44 µM (active).

What about the outcome [2] of the same compound?
The outcome was “inactive”.

And the AC50 [3]?
The AC50 was 11.7 µM (active).

What about the AC50 [4] of the same compound?
The AC50 was 6.57 µM (active).

And the outcome [5]?
The outcome was “inactive”.

What about the AC50 [6] of the same compound?
The AC50 was 18.6 µM (active).

And the AC50 [7]?
Its AC50 is 16.5 µM (active).

And the outcome [8]?
Its outcome is “inactive”.

What does the source list for CCOC(=O)COc1cc(-c2nn(C)c(OC(F)F)c2Cl)c(F)cc1Cl?
AC50 [1]: 50 µM (active); outcome [2]: inactive; outcome [3]: inactive; outcome [9]: inactive; outcome [4]: inactive; outcome [5]: inactive; AC50 [6]: 34.3 µM (active); outcome [7]: inactive; outcome [8]: inactive; outcome [10]: inactive

What does the source list for CON=C(C(=O)OC)c1ccccc1CON=C(C)c1cccc(C(F)(F)F)c1?
AC50 [1]: 50 µM (active); outcome [2]: inactive; outcome [3]: inactive; outcome [4]: inactive; outcome [5]: inactive; outcome [6]: inactive; outcome [7]: inactive; outcome [8]: inactive

What does the source list for O=c1ccc(=O)[nH][nH]1?
outcome [1]: inactive; outcome [2]: inactive; outcome [3]: inactive; outcome [4]: inactive; outcome [5]: inactive; outcome [6]: inactive; outcome [7]: inactive; outcome [8]: inactive

What does the source list for CN(C)C(=O)Nc1cccc(C(F)(F)F)c1?
AC50 [1]: 24.7 µM (active); outcome [2]: inactive; outcome [3]: inactive; AC50 [4]: 79.2 µM (active); outcome [5]: inactive; outcome [6]: inactive; outcome [7]: inactive; outcome [8]: inactive

What does the source list for CCC(=O)Nc1ccc(Cl)c(Cl)c1?
AC50 [1]: 32.1 µM (active); outcome [2]: inactive; outcome [3]: inactive; AC50 [9]: 2.93 µM (active); outcome [4]: inactive; outcome [5]: inactive; outcome [6]: inactive; outcome [7]: inactive; outcome [8]: inactive; outcome [10]: inactive

Which AC50 [1] does the source give for COc1ccc(C(=CC(=O)N2CCOCC2)c2ccc(Cl)cc2)cc1OC here?
Its AC50 is 50 µM (active).

And the outcome [2]?
Its outcome is “inactive”.

What about the outcome [3] of the same compound?
Its outcome is “inactive”.

And the AC50 [9]?
Its AC50 is 32.8 µM (active).

What about the outcome [4] of the same compound?
Its outcome is “inactive”.

What about the outcome [5] of the same compound?
The outcome was “inactive”.

And the outcome [6]?
Its outcome is “inactive”.

What about the outcome [7] of the same compound?
Its outcome is “inactive”.

What about the outcome [8] of the same compound?
The outcome was “inactive”.

And the outcome [10]?
Its outcome is “inactive”.

With CN1COCN(Cc2cnc(Cl)s2)C1=N[N+](=O)[O-] as the compound, how does the outcome [1] read?
The outcome was “inactive”.

And the outcome [2]?
The outcome was “inactive”.

What about the outcome [3] of the same compound?
The outcome was “inactive”.

And the outcome [4]?
Its outcome is “inactive”.

And the outcome [5]?
The outcome was “inactive”.

What about the outcome [6] of the same compound?
Its outcome is “inactive”.

And the outcome [7]?
The outcome was “inactive”.

And the outcome [8]?
Its outcome is “inactive”.

For CCOP(=O)(SC(C)CC)N1CCSC1=O (configuration not stated), which outcome [1] is on record?
Its outcome is “inactive”.

And the outcome [2]?
The outcome was “inactive”.

What about the outcome [3] of the same compound?
The outcome was “inactive”.

And the outcome [4]?
Its outcome is “inactive”.

What about the outcome [5] of the same compound?
Its outcome is “inactive”.

What about the outcome [6] of the same compound?
Its outcome is “inactive”.

What about the outcome [7] of the same compound?
Its outcome is “inactive”.

And the outcome [8]?
Its outcome is “inactive”.

With CCc1cccc(CC)c1N(COC)C(=O)CCl as the compound, how does the AC50 [1] read?
The AC50 was 50 µM (active).

And the outcome [2]?
Its outcome is “inactive”.

And the outcome [3]?
Its outcome is “inactive”.

And the outcome [4]?
Its outcome is “inactive”.

And the outcome [5]?
Its outcome is “inactive”.

And the outcome [6]?
The outcome was “inactive”.

What about the outcome [7] of the same compound?
Its outcome is “inactive”.

What about the outcome [8] of the same compound?
The outcome was “inactive”.

What does the source list for CC(C)N(C(=O)SCC(Cl)=C(Cl)Cl)C(C)C?
AC50 [1]: 67.5 µM (active); outcome [2]: inactive; outcome [3]: inactive; outcome [4]: inactive; outcome [5]: inactive; outcome [6]: inactive; outcome [7]: inactive; outcome [8]: inactive

What does the source list for CCCCSP(=O)(SCCCC)SCCCC?
AC50 [1]: 27.6 µM (active); outcome [2]: inactive; outcome [3]: inactive; outcome [4]: inactive; outcome [5]: inactive; AC50 [6]: 50 µM (active); outcome [7]: inactive; outcome [8]: inactive

Which AC50 [1] does the source give for N#CSCSC#N here?
Its AC50 is 50 µM (active).

And the AC50 [2]?
The AC50 was 75.2 µM (active).

What about the AC50 [3] of the same compound?
The AC50 was 80.6 µM (active).

And the outcome [4]?
The outcome was “inactive”.

What about the AC50 [5] of the same compound?
The AC50 was 84.9 µM (active).

What about the outcome [6] of the same compound?
Its outcome is “inactive”.

And the AC50 [7]?
Its AC50 is 50 µM (active).

What about the outcome [8] of the same compound?
The outcome was “inactive”.

Which AC50 [1] does the source give for C[N+]1(C)CCCCC1 here?
The AC50 was 50 µM (active).

And the outcome [2]?
The outcome was “inactive”.

And the outcome [3]?
The outcome was “inactive”.

And the outcome [4]?
The outcome was “inactive”.

And the outcome [5]?
Its outcome is “inactive”.

What about the outcome [6] of the same compound?
Its outcome is “inactive”.

And the outcome [7]?
Its outcome is “inactive”.

And the outcome [8]?
The outcome was “inactive”.

Which AC50 [1] does the source give for CCCSP(=O)(OCC)Oc1ccc(Br)cc1Cl (configuration not stated) here?
Its AC50 is 29.4 µM (active).

What about the outcome [2] of the same compound?
Its outcome is “inactive”.

And the outcome [3]?
Its outcome is “inactive”.

What about the outcome [4] of the same compound?
Its outcome is “inactive”.

What about the outcome [5] of the same compound?
The outcome was “inactive”.

What about the outcome [6] of the same compound?
The outcome was “inactive”.

And the outcome [7]?
Its outcome is “inactive”.

And the outcome [8]?
Its outcome is “inactive”.

Which outcome [1] does the source give for CCOP(=S)(OCC)SCCSCC here?
The outcome was “inactive”.

What about the outcome [2] of the same compound?
The outcome was “inactive”.

And the outcome [3]?
Its outcome is “inactive”.

What about the outcome [4] of the same compound?
The outcome was “inactive”.

What about the outcome [5] of the same compound?
Its outcome is “inactive”.

What about the AC50 [6] of the same compound?
Its AC50 is 0.0511 µM (active).

And the outcome [7]?
The outcome was “inactive”.

And the outcome [8]?
The outcome was “inactive”.
